# Values without a mark were called inactive. Inconclusive results are not listed. Entries that show only a call come without a potency. The source made the active and inactive calls. Unless noted, calls come from the whole dose curve.
# Molecular target: Lysosomal acid glucosylceramidase (Homo sapiens) (UniProt P04062)
# Assay: Glucocerebrosidase-p2 (AID 348; in the data active = potency below about 10 µM; note: potency is the fitted concentration of half-maximal effect)
# Conditions: purified GBA, blue fluorogenic substrate, 40 min
# Method in brief: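 Compounds titrated from 0.6 nM upwards against 0.2 nM enzyme in pH 5.9 citric acid/KH2PO4, taurocholate, tween-20; blue fluorogenic substrate 80 uM, 40 min room temperature, stopped and read Ex 365/Em 440 for AC50.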
# Sequence of Lysosomal acid glucosylceramidase (Homo sapiens) (P04062 whole entry, looked up): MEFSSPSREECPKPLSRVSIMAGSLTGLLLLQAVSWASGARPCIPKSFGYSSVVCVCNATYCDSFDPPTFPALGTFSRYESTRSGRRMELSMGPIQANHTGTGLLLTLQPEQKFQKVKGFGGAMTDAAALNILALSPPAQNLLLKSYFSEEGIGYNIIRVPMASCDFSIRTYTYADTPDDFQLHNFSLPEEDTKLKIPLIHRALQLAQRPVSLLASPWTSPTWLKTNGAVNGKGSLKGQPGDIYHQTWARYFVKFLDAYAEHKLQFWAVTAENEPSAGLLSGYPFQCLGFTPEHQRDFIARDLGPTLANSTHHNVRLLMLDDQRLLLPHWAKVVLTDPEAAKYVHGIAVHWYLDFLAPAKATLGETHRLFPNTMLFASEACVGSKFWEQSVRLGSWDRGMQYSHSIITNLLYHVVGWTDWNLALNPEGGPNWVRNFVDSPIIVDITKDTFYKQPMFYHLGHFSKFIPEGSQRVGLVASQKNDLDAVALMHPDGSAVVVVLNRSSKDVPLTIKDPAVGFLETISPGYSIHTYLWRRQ
row,Structure (SMILES),Potency [µM]
1,CN(C)c1ccccc1CN1CCCN(Cc2ccccc2N(C)C)C1c1ccncc1,> 11.4
2,O=S(=O)(O)c1ccc2cc(N=Nc3cc(S(=O)(=O)O)c4cccnc4c3O)ccc2c1,> 11.4
3,NC(=O)c1nnn(Cc2cc(Cl)c(C(=O)c3ccc(Cl)cc3)c(Cl)c2)c1N,> 11.4

# Tested on: not listed separately
# Assay: AP1 Signaling Pathway (AID 357; active = well fitted curve in either direction with a large enough effect, not every such curve was filed as active;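 note: ME-180 reporter cells stimulated with EGF at its EC50 level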)
# Conditions: ME-180 (cervical carcinoma) AP-1-bla reporter, EGF-induced, beta-lactamase ratio, 5 h; series mostly up to 17.2 µM
# Method in brief: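 Read-out was the 460nm/530nm emission ratio (excitation 405nm) after CCF4 loading for 2.5 hours at room temperature. Cells carried an AP-1-driven beta-lactamase reporter, were stimulated with EC50 EGF plus compound for 5 hours, and AC50 values came from titrations.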
row,Structure (SMILES),outcome
1,CN(C)c1ccccc1CN1CCCN(Cc2ccccc2N(C)C)C1c1ccncc1,inactive
2,NS(=O)(=O)c1cc(Cl)c(Cl)c(S(N)(=O)=O)c1,inactive
3,O=S(=O)(O)c1ccc2cc(N=Nc3cc(S(=O)(=O)O)c4cccnc4c3O)ccc2c1,inactive
4,NC(=O)c1nnn(Cc2cc(Cl)c(C(=O)c3ccc(Cl)cc3)c(Cl)c2)c1N,inactive
5,C=C1c2cccc(O)c2C(O)=C2C(=O)[C@@]3(O)C(O)=C(C(N)=O)C(=O)[C@@H](N(C)C)[C@@H]3[C@@H](O)[C@H]12,inactive
6,NCC1CCC(C(=O)O)CC1 (centres undefined),inactive
7,CN[C@H]1[C@@H](O[C@@H]2[C@H](O[C@@H]3[C@@H](O)[C@@H](O)[C@@H](N=C(N)N)[C@@H](O)[C@@H]3N=C(N)N)O[C@H](C)[C@@]2(O)C=O)O[C@@H](CO)[C@@H](O)[C@H]1O,inactive
8,CC(NCCc1ccc(O)cc1)C(O)c1ccc(O)cc1 (centres undefined),inactive
9,Cc1cc2nc3c(=O)[nH]c(=O)nc-3n(CC(O)C(O)C(O)CO)c2cc1C (centres undefined),inactive

# Molecular target: Cytochrome P450 1A2 (Homo sapiens) (UniProt P05177)
# Assay: p450-cyp1a2 (AID 410); note: potency is the fitted concentration of half-maximal effect
# Conditions: recombinant CYP1A2, luciferin-ME demethylation, luminescence; series mostly up to 25.6 µM
# Method in brief: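 Human CYP1A2 (20nM) demethylated Luciferin-ME at its Km (100uM) in 100mM KPO4. After 10 min compound preincubation, NADPH regeneration ran the reaction 60 min at room temperature. Luciferin was read by luminescence, normalized to 57 uM furafylline.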
# Sequence of Cytochrome P450 1A2 (Homo sapiens) (P05177 whole entry, looked up): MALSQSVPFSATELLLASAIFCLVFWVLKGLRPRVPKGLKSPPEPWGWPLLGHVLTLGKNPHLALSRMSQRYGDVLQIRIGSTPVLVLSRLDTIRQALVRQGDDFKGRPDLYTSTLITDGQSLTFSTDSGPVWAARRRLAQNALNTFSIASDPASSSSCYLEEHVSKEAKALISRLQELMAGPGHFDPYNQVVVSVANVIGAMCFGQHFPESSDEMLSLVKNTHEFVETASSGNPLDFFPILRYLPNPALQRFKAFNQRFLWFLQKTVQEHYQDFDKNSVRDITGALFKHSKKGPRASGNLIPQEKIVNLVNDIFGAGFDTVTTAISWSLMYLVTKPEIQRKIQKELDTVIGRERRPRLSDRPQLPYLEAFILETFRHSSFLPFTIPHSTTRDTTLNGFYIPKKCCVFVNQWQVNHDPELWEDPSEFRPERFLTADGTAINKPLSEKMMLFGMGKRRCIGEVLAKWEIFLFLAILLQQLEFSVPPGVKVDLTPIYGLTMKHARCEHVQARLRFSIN
Structure (SMILES),Potency,"activity change, negative = inhibition"
CN(C)c1ccccc1CN1CCCN(Cc2ccccc2N(C)C)C1c1ccncc1,inactive,–
CCC(=C(CC)c1ccc(O)cc1)c1ccc(O)cc1,15.8 µM (active),–
NS(=O)(=O)c1cc(Cl)c(Cl)c(S(N)(=O)=O)c1,inactive,–
O=S(=O)(O)c1ccc2cc(N=Nc3cc(S(=O)(=O)O)c4cccnc4c3O)ccc2c1,–,-18.8% [at 2.29 µM]
Cc1ccc(NC(=O)c2cccc(N(C)C)c2)cc1NC(=O)c1ccc(O)cc1,1.26 µM (active),–
CN(C)CCN(Cc1ccc(Cl)cc1)c1ccccn1,12.6 µM (active),–
NC(=O)c1nnn(Cc2cc(Cl)c(C(=O)c3ccc(Cl)cc3)c(Cl)c2)c1N,–,-2.2% [at 2.29 µM]
C=C1c2cccc(O)c2C(O)=C2C(=O)[C@@]3(O)C(O)=C(C(N)=O)C(=O)[C@@H](N(C)C)[C@@H]3[C@@H](O)[C@H]12,inactive,–
NCC1CCC(C(=O)O)CC1 (centres undefined),inactive,–
CN[C@H]1[C@@H](O[C@@H]2[C@H](O[C@@H]3[C@@H](O)[C@@H](O)[C@@H](N=C(N)N)[C@@H](O)[C@@H]3N=C(N)N)O[C@H](C)[C@@]2(O)C=O)O[C@@H](CO)[C@@H](O)[C@H]1O,inactive,–
Cc1cc(NC(=O)Nc2ccc(N(C)C)cc2)c2cc(F)cc(F)c2n1,0.126 µM (active),–
Clc1ccc(COC(Cn2ccnc2)c2ccc(Cl)cc2Cl)c(Cl)c1 (centres undefined),1.26 µM (active),–
